Source: the supplement of paper PMC11732987, “Enantioselective OTUD7B fragment discovery through chemoproteomics screening and high-throughput optimisation” (Communications Chemistry, 2025)

How the values were obtained:
Assay in all cases: log2 ratio of Biotin-Ahx-Ub-VS probe labelling (fragment/DMSO); higher = less target engagement (more negative = stronger competition), active = hit call of the paper (q ≤ 0.05, log2 ratio ≤ -1)
Conditions in all cases: compound concentration: 200 uM; treatment time: 3 h
OTUD6B = target: T1, OTUD6B (UniProt Q8N6M0)
T1 sequence (whole entry): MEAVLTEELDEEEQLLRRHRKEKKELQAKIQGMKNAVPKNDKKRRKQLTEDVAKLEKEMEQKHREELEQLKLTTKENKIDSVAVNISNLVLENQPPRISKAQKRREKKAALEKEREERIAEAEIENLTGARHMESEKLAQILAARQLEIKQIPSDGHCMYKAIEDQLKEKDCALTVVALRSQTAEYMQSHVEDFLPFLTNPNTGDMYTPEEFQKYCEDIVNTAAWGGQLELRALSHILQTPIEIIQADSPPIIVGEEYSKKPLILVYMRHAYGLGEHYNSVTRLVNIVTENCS
Procedure, shortened: (§1)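 Labelling with Biotin-Ahx-Ub-VS (0.5 µM final, 1 h) followed a 3 h triplicate treatment of HEK293T lysate (495 µg per sample, Tris/CHAPS/IGEPAL buffer with protease inhibitors) with fragment at 200 µM or vehicle. Labelled DUBs were NeutrAvidin-enriched, digested with LysC and trypsin, and run by diaPASEF LC-MS/MS. The values, average log2 fragment/vehicle ratios by unpaired t-test, come from global-median-normalised Spectronaut label-free quantities. Proteins with ≥2 unique peptides were used.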

OTUD7B = target: T2, OTUD7B (UniProt Q6GQQ9)
T2 sequence (whole entry): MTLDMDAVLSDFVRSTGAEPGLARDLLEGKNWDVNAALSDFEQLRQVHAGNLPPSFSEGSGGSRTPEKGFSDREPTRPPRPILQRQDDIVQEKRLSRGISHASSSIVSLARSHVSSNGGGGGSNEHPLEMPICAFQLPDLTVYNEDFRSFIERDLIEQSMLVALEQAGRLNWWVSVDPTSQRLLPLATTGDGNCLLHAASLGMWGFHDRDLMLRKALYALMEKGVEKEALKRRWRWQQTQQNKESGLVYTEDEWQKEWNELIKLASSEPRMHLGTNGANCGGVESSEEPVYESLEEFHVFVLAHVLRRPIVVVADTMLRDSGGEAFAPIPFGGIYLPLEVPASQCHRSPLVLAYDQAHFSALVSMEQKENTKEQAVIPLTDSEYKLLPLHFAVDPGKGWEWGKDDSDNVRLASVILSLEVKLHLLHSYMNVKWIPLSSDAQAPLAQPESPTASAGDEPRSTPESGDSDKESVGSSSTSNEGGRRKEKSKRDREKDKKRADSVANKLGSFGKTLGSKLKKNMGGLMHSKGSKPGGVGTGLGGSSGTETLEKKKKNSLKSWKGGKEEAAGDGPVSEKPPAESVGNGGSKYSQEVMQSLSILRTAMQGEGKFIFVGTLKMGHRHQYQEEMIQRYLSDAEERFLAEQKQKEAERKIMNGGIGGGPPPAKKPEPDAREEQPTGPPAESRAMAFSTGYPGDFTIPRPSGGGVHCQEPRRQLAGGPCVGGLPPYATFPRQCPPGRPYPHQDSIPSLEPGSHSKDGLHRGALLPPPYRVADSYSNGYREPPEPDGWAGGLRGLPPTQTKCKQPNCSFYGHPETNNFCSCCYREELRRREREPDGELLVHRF
Procedure, shortened: as §1

PRPF8 = PRPF8 (UniProt Q6P2Q9)
Procedure, shortened: as §1

PSMD7 = target: T3, PSMD7 (UniProt P51665)
T3 sequence (whole entry): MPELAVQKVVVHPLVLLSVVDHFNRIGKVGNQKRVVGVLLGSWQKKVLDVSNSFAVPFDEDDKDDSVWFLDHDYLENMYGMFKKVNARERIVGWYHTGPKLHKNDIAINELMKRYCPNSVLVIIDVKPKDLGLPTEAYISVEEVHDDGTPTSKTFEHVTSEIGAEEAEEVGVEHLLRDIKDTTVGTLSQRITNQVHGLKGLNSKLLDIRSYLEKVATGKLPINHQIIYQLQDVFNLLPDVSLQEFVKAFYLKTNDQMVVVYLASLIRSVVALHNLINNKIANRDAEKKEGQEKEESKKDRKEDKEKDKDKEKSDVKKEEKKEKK
Procedure, shortened: as §1

UCHL1 = UCHL1 (UniProt P09936)
Procedure, shortened: as §1

UCHL3 = target: T4, UCHL3 (UniProt P15374)
T4 sequence (whole entry): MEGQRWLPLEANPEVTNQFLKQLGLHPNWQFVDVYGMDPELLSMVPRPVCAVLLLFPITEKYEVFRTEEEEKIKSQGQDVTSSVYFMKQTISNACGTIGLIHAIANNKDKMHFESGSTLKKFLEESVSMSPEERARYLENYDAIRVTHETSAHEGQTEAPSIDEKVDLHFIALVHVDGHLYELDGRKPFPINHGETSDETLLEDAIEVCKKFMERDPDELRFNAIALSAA
Procedure, shortened: as §1

UCHL5 = target: T5, UCHL5 (UniProt Q9Y5K5)
T5 sequence (whole entry): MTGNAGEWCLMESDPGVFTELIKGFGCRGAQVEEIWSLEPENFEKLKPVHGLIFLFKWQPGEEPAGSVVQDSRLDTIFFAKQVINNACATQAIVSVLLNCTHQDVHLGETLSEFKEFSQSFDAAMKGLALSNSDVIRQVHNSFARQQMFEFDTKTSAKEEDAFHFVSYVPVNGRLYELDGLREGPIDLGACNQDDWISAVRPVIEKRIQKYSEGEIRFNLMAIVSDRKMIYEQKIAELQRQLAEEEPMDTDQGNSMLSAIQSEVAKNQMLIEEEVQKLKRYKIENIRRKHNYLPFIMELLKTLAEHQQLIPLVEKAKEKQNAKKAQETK
Procedure, shortened: as §1

USP10 = USP10 (UniProt Q14694)
Procedure, shortened: as §1

USP15 = target: T6, USP15 (UniProt Q9Y4E8)
T6 sequence (whole entry): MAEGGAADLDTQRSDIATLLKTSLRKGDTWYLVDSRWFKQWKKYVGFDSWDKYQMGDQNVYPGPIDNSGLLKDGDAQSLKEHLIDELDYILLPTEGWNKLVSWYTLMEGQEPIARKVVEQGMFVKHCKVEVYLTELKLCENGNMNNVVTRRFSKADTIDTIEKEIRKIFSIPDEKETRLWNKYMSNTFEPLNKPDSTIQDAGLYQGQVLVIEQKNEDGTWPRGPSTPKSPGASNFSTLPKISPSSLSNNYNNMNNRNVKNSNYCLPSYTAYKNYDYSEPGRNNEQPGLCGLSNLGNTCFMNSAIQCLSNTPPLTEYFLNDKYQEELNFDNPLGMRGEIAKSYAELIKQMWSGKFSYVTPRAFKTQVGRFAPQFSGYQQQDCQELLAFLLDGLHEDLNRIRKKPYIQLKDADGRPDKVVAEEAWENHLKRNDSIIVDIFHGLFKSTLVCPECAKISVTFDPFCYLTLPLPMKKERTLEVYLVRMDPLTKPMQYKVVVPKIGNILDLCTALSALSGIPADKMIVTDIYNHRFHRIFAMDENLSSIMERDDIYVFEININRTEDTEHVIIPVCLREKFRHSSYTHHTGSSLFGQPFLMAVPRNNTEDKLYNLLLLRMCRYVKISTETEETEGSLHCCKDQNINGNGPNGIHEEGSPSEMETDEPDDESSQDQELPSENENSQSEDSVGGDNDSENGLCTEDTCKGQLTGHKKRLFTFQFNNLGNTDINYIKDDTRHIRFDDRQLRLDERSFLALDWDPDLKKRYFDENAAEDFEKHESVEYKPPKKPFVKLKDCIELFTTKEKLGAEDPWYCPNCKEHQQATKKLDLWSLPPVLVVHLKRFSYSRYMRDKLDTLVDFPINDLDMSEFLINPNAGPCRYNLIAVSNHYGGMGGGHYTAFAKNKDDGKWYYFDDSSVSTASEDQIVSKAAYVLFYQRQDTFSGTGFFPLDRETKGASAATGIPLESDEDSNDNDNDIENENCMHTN
Procedure, shortened: as §1

USP16 = USP16 (UniProt Q9Y5T5)
Procedure, shortened: as §1

Measured: log2 ratio of Biotin-Ahx-Ub-VS probe labelling

UCHL1, sequence (P09936 whole entry, looked up): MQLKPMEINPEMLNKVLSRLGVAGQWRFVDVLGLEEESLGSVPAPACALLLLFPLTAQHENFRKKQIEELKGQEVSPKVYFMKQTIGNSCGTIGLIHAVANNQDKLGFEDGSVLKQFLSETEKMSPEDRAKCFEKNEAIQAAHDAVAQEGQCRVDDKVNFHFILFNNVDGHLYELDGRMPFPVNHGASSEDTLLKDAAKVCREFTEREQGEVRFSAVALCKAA
USP16, sequence (Q9Y5T5 whole entry, looked up): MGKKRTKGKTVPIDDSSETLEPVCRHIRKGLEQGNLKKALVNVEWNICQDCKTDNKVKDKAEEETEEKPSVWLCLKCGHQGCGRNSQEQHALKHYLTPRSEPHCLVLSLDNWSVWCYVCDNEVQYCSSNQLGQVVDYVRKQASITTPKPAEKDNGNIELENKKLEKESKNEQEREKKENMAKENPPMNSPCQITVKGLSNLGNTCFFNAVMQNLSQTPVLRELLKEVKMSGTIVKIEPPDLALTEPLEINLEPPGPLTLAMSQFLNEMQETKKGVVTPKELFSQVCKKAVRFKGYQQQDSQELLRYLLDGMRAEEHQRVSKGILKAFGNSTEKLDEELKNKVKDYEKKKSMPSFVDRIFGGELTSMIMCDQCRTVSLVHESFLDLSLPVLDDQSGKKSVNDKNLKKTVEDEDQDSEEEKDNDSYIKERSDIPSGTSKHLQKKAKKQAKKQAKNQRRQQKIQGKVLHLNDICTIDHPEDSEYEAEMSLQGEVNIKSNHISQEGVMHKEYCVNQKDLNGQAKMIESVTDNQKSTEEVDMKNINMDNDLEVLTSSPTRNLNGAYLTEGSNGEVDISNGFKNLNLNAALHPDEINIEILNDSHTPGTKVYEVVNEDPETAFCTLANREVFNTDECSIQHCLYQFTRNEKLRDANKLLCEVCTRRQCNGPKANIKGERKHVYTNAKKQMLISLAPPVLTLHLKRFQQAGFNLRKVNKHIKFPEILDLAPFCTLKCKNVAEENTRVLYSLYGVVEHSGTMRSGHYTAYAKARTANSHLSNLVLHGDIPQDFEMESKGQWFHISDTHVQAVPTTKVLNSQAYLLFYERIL
USP10, sequence (Q14694 whole entry): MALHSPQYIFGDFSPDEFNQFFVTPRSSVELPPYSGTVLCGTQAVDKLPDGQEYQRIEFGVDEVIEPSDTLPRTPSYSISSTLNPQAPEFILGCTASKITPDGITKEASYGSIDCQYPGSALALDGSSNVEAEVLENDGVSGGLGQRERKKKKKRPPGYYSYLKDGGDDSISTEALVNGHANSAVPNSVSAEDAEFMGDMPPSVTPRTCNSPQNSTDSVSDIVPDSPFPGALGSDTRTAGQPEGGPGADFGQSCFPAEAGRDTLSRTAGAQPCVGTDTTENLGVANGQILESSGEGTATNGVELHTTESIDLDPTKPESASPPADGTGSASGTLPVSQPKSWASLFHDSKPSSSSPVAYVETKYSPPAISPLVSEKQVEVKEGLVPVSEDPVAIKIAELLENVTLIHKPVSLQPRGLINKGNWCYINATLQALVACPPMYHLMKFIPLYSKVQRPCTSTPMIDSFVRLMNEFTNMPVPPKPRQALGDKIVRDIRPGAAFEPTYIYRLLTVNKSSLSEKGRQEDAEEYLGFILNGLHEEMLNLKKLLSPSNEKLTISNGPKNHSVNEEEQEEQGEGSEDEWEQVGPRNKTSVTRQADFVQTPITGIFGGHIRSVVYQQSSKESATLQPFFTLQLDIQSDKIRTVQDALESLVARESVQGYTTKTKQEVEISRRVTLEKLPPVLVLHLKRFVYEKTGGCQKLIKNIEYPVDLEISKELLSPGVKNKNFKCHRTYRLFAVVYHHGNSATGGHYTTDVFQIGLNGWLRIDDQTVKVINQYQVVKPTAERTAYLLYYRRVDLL

O=C(CCl)NCc1ccc(N2CCOCC2)nc1
active: UCHL1 -1.45
inactive: OTUD6B -0.139 | OTUD7B -0.502 | PRPF8 -0.0538 | PSMD7 -0.249 | UCHL3 0.0731 | UCHL5 -0.235 | USP10 -0.0833 | USP15 -0.285 | USP16 -0.342
